Inconclusive results are not listed. Calls of active or inactive are those of the source. Unless noted, calls come from the whole dose curve; as a rule, active = well fitted curve in the direction sought with a large enough effect in the repeat runs; inconclusive = weak or mixed curves; inactive = no such curve, though single readings can be large; an effect the other way counts as inactive or inconclusive.
How the values were obtained:
[1] = qHTS assay for small molecule agonists of the p53 signaling pathway - cell viability (AID 651633; calls by dose curve;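 note: p53RE-bla HCT reporter cells with a stable beta-lactamase p53 reporter; nearly all actives have a fitted effect of over 30% in size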); conditions: p53RE-bla HCT-116 viability, ATP luminescence, 16 h; series mostly up to 83.3 µM
Outline: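 p53RE-bla cells, seeded at 4,000 per well and rested 5 h at 37 C/5% CO2, received compounds in DMSO for 16 h at 37 C. CellTiter-Glo was then added, and luminescence was read after 30 min at room temperature to gauge cytotoxicity.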

[2] = qHTS assay for small molecules that induce genotoxicity in human embryonic kidney cells expressing luciferase-tagged ATAD5 - cell viability (AID 651634; calls by dose curve; note: nearly all actives have a fitted effect of over 25% in size); conditions: HEK293T ATAD5-luc cells viability, CellTiter-Fluor, 15.5 h; series mostly up to 83.3 µM
Outline: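 Cells (HEK293T, luciferase-tagged ATAD5) are seeded at 2,000 per well, dosed with compound or DMSO vehicle, and incubated 15.5 hr at 37C and 5% CO2. CellTiter-Fluor is added for 30 min before fluorescence is measured.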

[3] = qHTS assay for small molecule disruptors of the mitochondrial membrane potential - cell viability (AID 720634; calls by dose curve;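 note: human HepG2 liver cancer cells; nearly all actives have a fitted effect of over 20% in size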); conditions: HepG2 viability, ATP luminescence (CellTiter-Glo), 1 h; series mostly up to 83.2 µM
Outline: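 Cytotoxicity was measured by ATP quantitation in HepG2 wells that had first been treated with compound for 1 hr and stained with m-MPI dye; CellTiter-Glo incubation was 30 min at room temperature.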

[4] = qHTS assay to test for compound auto fluorescence at 590 nm (red) in HepG2 cells (AID 720674); conditions: HepG2 autofluorescence, red 540/590 nm, 1 h; series mostly up to 91.3 µM
Outline: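 Rose Bengal sodium served as the red fluorophore standard. HepG2 monolayers (overnight attachment, MEM with 10% FBS) were exposed to test compounds for 1 hr at 37 C and read at Ex 540/Em 590 nm.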

[5] = qHTS assay to test for compound auto fluorescence at 535 nm (green) in HepG2 cells (AID 720675); conditions: green autofluorescence 485/535 nm, 1 h; series mostly up to 91.3 µM
[6] = qHTS assay to test for compound auto fluorescence at 460 nm (blue) in HEK293 cells (AID 720678); conditions: blue autofluorescence 405/460 nm; series mostly up to 91.3 µM
Outline: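 Blue-channel (Ex/Em 405/460 nm) intensity measured in HEK293 cultures after overnight compound exposure at 37C; signal expressed relative to triamterene. Cells plated 2,000 per well in 10% dialyzed FBS medium and allowed 4-5 hr to attach.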

[7] = qHTS assay to test for compound auto fluorescence at 590 nm (red) in HEK293 cells (AID 720679); conditions: red autofluorescence 540/590 nm; series mostly up to 91.3 µM
Outline: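 Red-channel autofluorescence (Ex/Em 540/590 nm; Rose Bengal sodium reference) was measured after overnight 37C, 5% CO2 exposure of attached HEK293 cells, 2,000 per well in medium with 10% dialyzed FBS.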

[8] = qHTS assay to test for compound auto fluorescence at 460 nm (blue) in HEK293 cell free culture (AID 720681); conditions: cell-free medium, autofluorescence 405/460 nm (blue); series mostly up to 91.3 µM
Outline: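 Test compounds were pinned into cell-free culture medium (DMEM with 10% FBS) and fluorescence was read directly at Ex/Em 405/460 nm. Signals were expressed as fluorescence equivalents of triamterene, with DMSO vehicle as control.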

[9] = qHTS assay to test for compound auto fluorescence at 535 nm (green) in HEK293 cell free culture (AID 720682); conditions: cell-free medium, green autofluorescence 485/535 nm, hits give high values; series mostly up to 91.3 µM
Outline: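 Green-label autofluorescence (485 nm excitation, 535 nm emission) measured on compound added to cell-free culture medium (DMEM, 10% FBS). Output is expressed relative to fluorescein.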

[10] = qHTS assay to test for compound auto fluorescence at 590 nm (red) in HEK293 cell free culture (AID 720683); conditions: cell-free medium autofluorescence, Ex540/Em590 red; series mostly up to 91.3 µM
Outline: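 Tox21 10K library compounds were pinned into cell-free DMEM with 10% FBS and fluorescence was read at excitation 540 nm. Activity is expressed as Rose Bengal sodium equivalency.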

[11] = qHTS assay to test for compound auto fluorescence at 590 nm (red) in HepG2 cell free culture (AID 720684); conditions: cell-free medium autofluorescence, red 540/590 nm; series mostly up to 91.3 µM
Outline: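 Readout: intrinsic compound fluorescence at 590 nm emission after 540 nm excitation, scaled to Rose Bengal sodium. Matrix was cell-free MEM with 10% FBS; DMSO vehicle wells served as control.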

[12] = qHTS assay to test for compound auto fluorescence at 460 nm (blue) in HepG2 cell free culture (AID 720685); conditions: Cell-free culture medium, blue autofluorescence 405/460 nm; series mostly up to 91.3 µM
Outline: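 Cell-free plates of MEM plus 10% FBS received 23 nL compound or DMSO vehicle; blue-channel (405/460 nm) intensity scored against triamterene as reference fluorophore.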

[13] = qHTS assay to test for compound auto fluorescence at 535 nm (green) in HepG2 cell free culture (AID 720686); conditions: Cell-free medium, green autofluorescence 485/535 nm; series mostly up to 91.3 µM
[14] = qHTS assay to test for compound auto fluorescence at 460 nm (blue) in HepG2 cells (AID 720687); conditions: autofluorescence 405/460 nm, 1 h; series mostly up to 91.3 µM
Outline: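 Cells (2,000/well in MEM with 10% FBS) attached overnight at 37 C, then were exposed to compound or DMSO for 1 hr at 37 C, 5% CO2. Fluorescence read at Ex/Em 405/460 nm, expressed as triamterene-equivalent signal.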

[15] = biological target: Glucocorticoid receptor (Homo sapiens) (UniProt P04150); experiment: qHTS assay to identify small molecule agonists of the glucocorticoid receptor (GR) signaling pathway (AID 720691; active = well fitted activation curve with a large enough effect in the signal ratio in the repeat runs, not every such curve was filed as active; the % refers to the signal ratio); conditions: GR-bla HeLa, beta-lactamase reporter ratio, 18 h; activation: at 62.4 µM (top of the series) unless noted
Chain of Glucocorticoid receptor (Homo sapiens) (P04150 whole entry, looked up): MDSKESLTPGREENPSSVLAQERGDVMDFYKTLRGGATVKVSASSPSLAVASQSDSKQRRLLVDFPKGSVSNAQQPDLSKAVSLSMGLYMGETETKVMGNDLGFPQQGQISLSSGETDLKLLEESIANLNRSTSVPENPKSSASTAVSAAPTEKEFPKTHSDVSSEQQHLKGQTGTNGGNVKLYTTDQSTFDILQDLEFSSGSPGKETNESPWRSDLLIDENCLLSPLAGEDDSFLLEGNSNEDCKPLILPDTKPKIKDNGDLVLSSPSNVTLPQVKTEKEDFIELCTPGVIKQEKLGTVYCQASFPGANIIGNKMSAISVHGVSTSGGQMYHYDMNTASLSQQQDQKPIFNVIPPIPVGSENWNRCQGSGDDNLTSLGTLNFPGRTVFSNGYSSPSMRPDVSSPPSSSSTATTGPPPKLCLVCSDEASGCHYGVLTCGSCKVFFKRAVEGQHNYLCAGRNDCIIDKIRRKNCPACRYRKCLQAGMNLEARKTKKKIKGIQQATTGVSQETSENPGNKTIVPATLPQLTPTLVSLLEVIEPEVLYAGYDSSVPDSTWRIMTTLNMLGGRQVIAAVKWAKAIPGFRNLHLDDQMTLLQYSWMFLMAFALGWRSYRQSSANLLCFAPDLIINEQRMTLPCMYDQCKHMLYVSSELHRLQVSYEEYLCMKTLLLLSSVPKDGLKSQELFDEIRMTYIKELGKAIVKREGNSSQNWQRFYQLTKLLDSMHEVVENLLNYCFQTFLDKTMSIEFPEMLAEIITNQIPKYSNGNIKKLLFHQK
Outline: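 Steps: seed GR-bla HeLa cells, incubate 4 h at 37 C/5% CO2; pin-transfer DMSO-dissolved compounds; incubate 18 h at 37 C; add LiveBLAzer B/G FRET substrate; after 2 h at room temperature, measure fluorescence.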

[16] = qHTS assay to test for compound auto fluorescence at 535 nm (green) in HEK293 cells (AID 720680); conditions: green autofluorescence 485/535 nm; series mostly up to 91.3 µM
[17] = biological target: Glucocorticoid receptor (Homo sapiens) (UniProt P04150); experiment: qHTS assay to identify small molecule antagonists of the glucocorticoid receptor (GR) signaling pathway (AID 720692; active = well fitted inhibition curve with a large enough effect in the signal ratio in the repeat runs, not every such curve was filed as active; the % refers to the signal ratio); conditions: GR-bla HeLa, beta-lactamase FRET ratio, dexamethasone-stimulated, 18 h; series mostly up to 58.5 µM
Outline: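 Antagonism was scored as loss of dexamethasone-driven (5 nM final) reporter signal in HeLa cells bearing a glucocorticoid response element–beta-lactamase construct, after 18 h compound exposure at 37 C and 2 h FRET substrate loading.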

[18] = qHTS assay for small molecules that induce genotoxicity in human embryonic kidney cells expressing luciferase-tagged ATAD5 (AID 651632); conditions: HEK293T ATAD5-luciferase induction, 16 h; series mostly up to 83.3 µM; note: nearly all actives have a fitted effect of over 15% in size
Outline: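 Cells were seeded at 2,000 per well, dosed with compound, and incubated 16 hr at 37C in 5% CO2. Luciferase activity was then quantified after a 30 min room-temperature incubation with Amplite.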
% is set by controls: 0 for no effect and ±100 for the full control effect.

S=C([S-])NCCNC(=S)[S-].[Mn+2]
inactive: Potency [1] | Potency [2] | Potency [3] | Potency [4] | Potency [5] | outcome [6] | Potency [7] | outcome [8] | outcome [9] | Potency [10] | Potency [11] | outcome [12] | Potency [13] | outcome [14] | Potency [15]

C=CCOc1ccccc1OCC(O)CNC(C)C (stereo not given)
inactive: Potency [2] | Potency [3] | fluorescence, relative to Rose Bengal [4] -0.0179% [at 18.6 µM] | fluorescence, % of fluorescein control [5] 0.095% [at 18.6 µM] | fluorescence, % of triamterene [6] 0.0129% [at 18.6 µM] | fluorescence, % of fluorescent control [7] 0.157% [at 18.6 µM] | fluorescence, % of fluorescein [16] -0.0095% [at 18.6 µM] | fluorescence, % of fluorescent control [8] 0.179% [at 18.6 µM] | activity change [9] -0.0456% [at 18.6 µM] | fluorescence, % of fluorescent control [10] 0.179% [at 18.6 µM] | fluorescence, % of Rose Bengal [11] 0.264% [at 18.6 µM] | fluorescence, % of fluorescent control [12] -0.0059% [at 18.6 µM] | fluorescence, % of fluorescent control [14] -0.0332% [at 18.6 µM] | Potency [17]

CC(C)O.CC(C)O.CCOC(=O)/C=C(\C)O.CCOC(=O)/C=C(\C)O.[Ti]
inactive: Potency [2] | Potency [3] | Potency [4] | Potency [5] | outcome [6] | Potency [7] | outcome [16] | outcome [8] | outcome [9] | Potency [10] | Potency [11] | outcome [12] | outcome [14]

O=C1CCCCCCCCCCCC(=O)OCCO1
inactive: Potency [18] | Potency [2] | Potency [3] | Potency [4] | Potency [5] | outcome [6] | Potency [7] | outcome [16] | outcome [8] | outcome [9] | Potency [10] | Potency [11] | outcome [12] | Potency [13] | outcome [14] | Potency [17]

O=C(O)CC(=O)C(=O)O
inactive: Potency [18] | Potency [2] | Potency [3] | Potency [5] | outcome [6] | Potency [7] | outcome [16] | outcome [8] | outcome [9] | Potency [10] | Potency [11] | outcome [12] | Potency [13] | outcome [14] | Potency [15] | Potency [17]

CCN(CC)CCOC(=O)C(c1ccccc1)C1CCCCC1 (stereo not given)
inactive: Potency [1] | Potency [2] | Potency [4] | outcome [6] | Potency [7] | outcome [16] | outcome [8] | outcome [9] | Potency [10] | Potency [11] | outcome [12] | Potency [13] | outcome [14] | Potency [15] | Potency [17]

CCCCCCCC/C=C\CCCCCCCC(=O)OCC
inactive: Potency [1] | Potency [2] | Potency [3] | Potency [4] | Potency [5] | outcome [6] | Potency [7] | outcome [16] | outcome [8] | Potency [10] | Potency [11] | outcome [12] | Potency [13] | outcome [14] | Potency [15] | Potency [17]
